Test results reported in PubChem BioAssay.
Calls of active or inactive are those of the source.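 How the source made its calls, unless noted: active means visually confirmed hit in the image check and inhibition above 20%; inconclusive means visually confirmed hit but inhibition not above 20%; inactive means no visual hit in the image check.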

Legend:
[1] = inhibitors of TNFa-induced NFkB p65 translocation, primary screen, imaging, HUVEC, MLSMR starter and 10KST1 sets (AID 438;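 active means inhibition above 20% together with a positive visual image hit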;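 further: compound added about 3h40 before a 20 min TNFalpha stimulation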;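 on inhibition: signal is the nuclear over cytoplasmic p65 intensity ratio per well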); details: HUVEC TNFa-induced p65 nuclear translocation; cell count: measured here: nuclei count (cytotoxicity indicator), at 2.08 µM; inhibition: at 2 µM, stronger effect = higher value, 0% TNFa-plus-vehicle, 100% no-TNFa wells
[2] = reduction of polyQ htt aggregates in cells – imaging, exon1htt(103Q)mCFP cells, high-content imaging, primary screen (AID 483;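 active means visual image review flags a hit and inhibition of aggregation exceeds 20%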;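 further: compound exposure lasted 3 days before fixation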;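 on nuclei count: percent of the per-plate median nuclei count of sample wells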); details: exon1htt(103Q)mCFP cell line, aggregate imaging, at 2 µM; inhibition of aggregation: stronger effect = higher value; nuclei count: measured here: cell count, toxicity
[3] = endothelial E-selectin expression blockers – imaging, HUVEC, immunofluorescence, MLSMR starter and 10KST1 sets, primary screen (AID 487); details: HUVEC TNFalpha-induced E-selectin immunofluorescence imaging, at 2 µM; inhibition: stronger effect = higher value; nuclei count: measured here: cell number, toxicity;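 on inhibition: signal is fraction of cell area covered by stained E-selectin grains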;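 on nuclei count: 100% = median nuclei count of all wells on the same plate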
[4] = molecular target: Voltage-gated potassium channel subunit beta-2 (Rattus norvegicus) (UniProt P62483); test: inhibitors of rat Kvbeta2 reductase activity – biochemical, NADPH fluorescence, primary screen (AID 622;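 active means fluorescence slope higher than the sample average by over 3 SD, cut at about -0.22 in these data, passing the limit was not always enough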;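 further: slope of raw intensity against log time taken from 70 to 1610 s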); details: recombinant KvBeta, 4-cyanobenzaldehyde reduction, at 10 µM, stronger effect = higher value
[5] = molecular target: Voltage-gated potassium channel subunit beta-2 (Rattus norvegicus) (UniProt P62483); test: enhancers of rat Kvbeta2 NADPH turnover – biochemical, NADPH fluorescence, primary screen (AID 623;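 active means NADPH fluorescence slope more negative than the mean of all samples by about 3 SD, 99.7% confidence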;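 further: fluorescence intensity change per second fitted from 20 to 320 s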); details: Recombinant KvBeta, NADPH fluorescence decrease slope, 10 min; at 10 µM; stronger effect = lower value
[6] = molecular target: Alpha-2C adrenergic receptor (Homo sapiens) (UniProt P18825); test: compounds altering alpha2C-coupled GIRK flux – cell-based, HEK293 alpha2C/GIRK1/2, thallium flux, primary screen (AID 624;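 active means fluorescence slope after compound addition differing from the mean of all screened samples at 99.7% confidence, in either direction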;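 further: slope of fluorescence ratio to pre-addition baseline per second over 15 to 24 s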); details: thallium flux BTC fluorescence, at 10 µM, actives lie on both sides
[7] = blockers of RIG-like receptor reporter activation – cell-based, Sendai virus stimulus, luciferase, 10K MLSCN set, TLR/RLR signaling modifier project, primary screen (AID 602276;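 active means inhibition at or above 50% at 10 µM; inactive means inhibition below 50%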;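 further: firefly luciferase from ISG56 promoter only with Renilla not read in this screen; 0% = Sendai virus plus DMSO and 100% = medium plus DMSO without virus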); details: HEK293 RL24 IRF3 luciferase reporter, at 10 µM, stronger effect = higher value
[8] = TLR3 IRF3 reporter activation blockers – cell-based, poly I:C stimulus, luciferase, 10K MLSCN set, primary screen (AID 602277;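 active means inhibition of the reporter signal at or above 50%; inactive means inhibition below 50%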); details: HEK293-TLR3 RL24 IRF3 luciferase reporter, at 10 µM, stronger effect = higher value

Sequence of Voltage-gated potassium channel subunit beta-2 (Rattus norvegicus) (P62483 whole entry, looked up): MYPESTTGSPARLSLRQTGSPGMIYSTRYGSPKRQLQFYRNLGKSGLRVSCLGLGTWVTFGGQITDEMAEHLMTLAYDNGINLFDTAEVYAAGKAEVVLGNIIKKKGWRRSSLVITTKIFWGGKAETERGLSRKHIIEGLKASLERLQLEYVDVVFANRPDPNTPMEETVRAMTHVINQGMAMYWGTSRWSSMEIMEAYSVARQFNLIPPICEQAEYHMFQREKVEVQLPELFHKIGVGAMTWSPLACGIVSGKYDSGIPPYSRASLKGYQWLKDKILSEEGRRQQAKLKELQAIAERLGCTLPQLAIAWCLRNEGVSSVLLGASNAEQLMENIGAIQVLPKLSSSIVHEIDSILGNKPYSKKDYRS
Sequence of Alpha-2C adrenergic receptor (Homo sapiens) (P18825 whole entry, looked up): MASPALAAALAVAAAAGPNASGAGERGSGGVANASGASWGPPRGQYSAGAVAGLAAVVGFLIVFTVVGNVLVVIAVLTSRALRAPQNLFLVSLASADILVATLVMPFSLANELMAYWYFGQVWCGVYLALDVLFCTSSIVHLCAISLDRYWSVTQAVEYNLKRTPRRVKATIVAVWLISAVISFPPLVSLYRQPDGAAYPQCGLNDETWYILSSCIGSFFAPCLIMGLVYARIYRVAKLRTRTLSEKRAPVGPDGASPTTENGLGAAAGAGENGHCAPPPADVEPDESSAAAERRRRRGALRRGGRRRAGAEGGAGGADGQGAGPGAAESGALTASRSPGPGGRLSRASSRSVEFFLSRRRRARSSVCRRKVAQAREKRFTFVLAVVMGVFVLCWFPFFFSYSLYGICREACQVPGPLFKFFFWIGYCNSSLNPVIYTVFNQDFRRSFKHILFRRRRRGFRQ

| Compound | cell count [1] | inhibition [1] | inhibition of aggregation [2] | nuclei count [2] | inhibition [3] | nuclei count [3] | fluorescence slope [4] | NADPH fluorescence slope [5] | slope [6] | inhibition [7] | inhibition [8] |
| --- | --- | --- | --- | --- | --- | --- | --- | --- | --- | --- | --- |
| CC(=O)SCCC(=O)Nc1ccccc1 | 646 | -1.4% (inactive) | -12.1% (inactive) | 122% | -61.7% (inactive) | 108% | -0.498 (inactive) | 3.1e-06 (inactive) | 0.00709 (inactive) | 20.3% (inactive) | 28.9% (inactive) |
| CCOc1ccc(N(CC(=O)Nc2cccc(OC)c2)S(=O)(=O)c2c(C)noc2C)cc1 | 490 | -7.9% (inactive) | 18.7% (inactive) | 67% | -27% (inactive) | 109% | -0.518 (inactive) | -2.7e-05 (inactive) | 0.00799 (inactive) | 24.2% (inactive) | 22.1% (inactive) |
| O=C(Nc1nc(-c2ccccn2)cs1)C1CC1 | 673 | -3.3% (inactive) | 2.7% (inactive) | 94.5% | -21% (inactive) | 115% | -0.482 (inactive) | -7.5e-05 (inactive) | 0.00645 (inactive) | -68.6% (inactive) | -114% (inactive) |
| COc1ccc(CN(C(=O)c2cccs2)c2nccs2)cc1OC | 457 | 3.9% (inactive) | -1.2% (inactive) | 112% | -60.6% (inactive) | 111% | -0.458 (inactive) | -3e-05 (inactive) | 0.00675 (inactive) | -2.48% (inactive) | 21.6% (inactive) |
| c1ccc(Cc2ccc(OCCn3cncn3)cc2)cc1 | 755 | -5.6% (inactive) | -15.5% (inactive) | 102% | -68.7% (inactive) | 108% | -0.477 (inactive) | 1.2e-05 (inactive) | 0.00592 (inactive) | -18.4% (inactive) | -0.13% (inactive) |
| C=CCSC1=C(C#N)C(c2ccccc2C)CC(=O)N1 (centres undefined) | 556 | 2.1% (inactive) | -12.2% (inactive) | 94% | -48.8% (inactive) | 174% | -0.601 (inactive) | -1.1e-05 (inactive) | 0.00492 (inactive) | -5.91% (inactive) | -13.9% (inactive) |
| Cc1ccc(NC(=O)CN2CC(C)SC2=NC2CCCCC2)cc1 (centres undefined) | 519 | 10.1% (inactive) | -7.2% (inactive) | 109% | -38.8% (inactive) | 112% | -0.514 (inactive) | -4.1e-05 (inactive) | 0.00585 (inactive) | 17.3% (inactive) | 13.9% (inactive) |
| O=C(Cn1ncc2c(=O)oc3ccccc3c21)NCCCN1CCCC1=O | 807 | -9.2% (inactive) | 10.5% (inactive) | 84.8% | -33% (inactive) | 116% | -0.576 (inactive) | -1.5e-05 (inactive) | 0.00642 (inactive) | 1.1% (inactive) | 24.5% (inactive) |
| COc1ccc(C2CC(c3ccc(OC)cc3)n3nc(N)nc3N2)cc1 (centres undefined) | 595 | 6.1% (inactive) | -5.1% (inactive) | 99.7% | 28.5% (inactive) | 102% | -0.595 (inactive) | -3.1e-05 (inactive) | 0.00691 (inactive) | 6.72% (inactive) | 20.7% (inactive) |
| Cn1cccc1Cc1nnc(SCC(=O)NCC2CCCO2)n1-c1ccc(F)cc1 (centres undefined) | 716 | -4% (inactive) | 50.2% (active) | 95.9% | -44.1% (inactive) | 111% | -0.537 (inactive) | -3e-05 (inactive) | 0.00677 (inactive) | 10.8% (inactive) | 39.9% (inactive) |
| Cc1ccc(N2C(=O)c3oc4ccccc4c(=O)c3C2c2cccc(O)c2)nc1 (centres undefined) | 752 | 6.1% (inactive) | -1.9% (inactive) | 64.5% | -6.3% (inactive) | 66.8% | -0.589 (inactive) | -3.8e-06 (inactive) | 0.00643 (inactive) | 11% (inactive) | 14.6% (inactive) |
| Cc1onc(-c2ccccc2Cl)c1C(=O)NCc1cccnc1 | 700 | 1% (inactive) | 8.2% (inactive) | 97.9% | 8.5% (inactive) | 92.3% | -0.523 (inactive) | 1.3e-05 (inactive) | 0.00593 (inactive) | 17.8% (inactive) | 19.3% (inactive) |
| Cc1ccc(NC(=O)CC2C(=O)NC3CCCCC3N2C(=O)c2ccc(F)cc2)cc1C (centres undefined) | 461 | -10.3% (inactive) | -9.9% (inactive) | 123% | -55.7% (inactive) | 178% | -0.478 (inactive) | 2.4e-05 (inactive) | 0.00684 (inactive) | 12.1% (inactive) | 15.6% (inactive) |
| COc1ccc(C(=O)Nc2nncs2)c(OC)c1 | 746 | 7.5% (inactive) | -7.4% (inactive) | 27% | -98.6% (inactive) | 111% | -0.631 (inactive) | 3.8e-06 (inactive) | 0.00588 (inactive) | -22.9% (inactive) | -48.7% (inactive) |
